Compounds with a hit are over-represented: about 0.65% of the library has one in this group of screens.
Sa ugtP lethal = growth inhibition of ugtP-null S. aureus, primary screen, RN4220 ugtP deletion, OD600; 16 h; growth inhibition, % (test concentration not listed); 0.54% of 330,000 active; in the data active = growth inhibition above about 68%
RN4220 kill = growth inhibition of S. aureus RN4220, primary screen, OD600 | 16 h | inhibition, % (test concentration not listed) | 0.33% of 330,000 active | AID 1259311, 2017; in the data active = inhibition above about 85%
BJeLR lethal = MLPCN primary cell-based screen for lethality selective to Ras in HRASV12 cells; BJeLR (HRASV12) viability, CellTiter-Glo ATP luminescence, 48 h; inhibition, % (no concentration beside the values); 0.17% of 300,000 active; in the data active = inhibition above about 50%
Hits are given with their value; i = inactive; nt = no result given.

SMILES	Sa ugtP lethal	RN4220 kill	BJeLR lethal
CCOc1ccc(NC(=O)CCNS(=O)(=O)c2cccs2)cc1	i	i	i
CCc1ccc(/C=C/C(=O)c2cc(Br)ccc(=O)c2O)cc1	95	100	i
CC1(C)C(C=C(Cl)Cl)C1C(=O)Nc1ccc([N+](=O)[O-])cc1 (stereo not given)	93.9	87.1	nt
Cc1ccc(-c2nc3ccccc3o2)cc1NC(=S)NC(=O)/C=C/c1ccco1	i	i	i
O=C(CSc1ccc(Cl)cc1)NN=Cc1ccc([N+](=O)[O-])o1	99.8	i	nt
Cc1ccc(N2C(=O)c3ccccc3C2O)nc1 (stereo not given)	nt	nt	69.9
O=C(CCl)N1c2ccccc2OCC1c1ccccc1 (stereo not given)	95	i	i
CCc1nnc(NS(=O)(=O)c2ccc(NC(=S)NC(=O)c3ccc(Br)cc3)cc2)s1	86	i	i
Cc1ccc(/C=C/C(=O)c2cc(Br)ccc2OC(=O)c2ccco2)cc1	i	i	i
CCCSCCCNC(=O)c1cc2c(s1)CS(=O)(=O)C2	i	i	i
O=C(O)c1cc([N+](=O)[O-])ccc1N1CCCCC1	i	i	i
C=CCn1c(CSc2ccccc2[N+](=O)[O-])n[nH]c1=S	i	i	i
O=C(CCl)N=c1sccn1Cc1ccc(Cl)cc1Cl	i	i	i
CC(C)c1onc(C(=O)N2CCN(c3ccccc3)CC2)c1[N+](=O)[O-]	i	i	i
Cc1ccc(Cn2ccc(NC(=O)c3cc(-c4ccc5c(c4)OCO5)on3)n2)cc1	i	i	i
Fc1ccc(CO/N=C/C2=C(Cl)c3ccccc3CC2)cc1	nt	nt	i
CCC(=O)N(C)CCc1cc2c(c(OC)c1/C=N/NC(=O)c1ccccc1O)OCO2	nt	nt	i
CCNc1sc(C(=O)c2cccs2)c(N)c1C#N	i	i	i
COc1ccc(-c2cc3nc(C)n(N)c(=O)c3s2)cc1	i	i	98.8
O=C(NNC1=C(C(=O)C(F)(F)F)CCC1)c1cccc(O)c1	i	i	i
COc1ccc(O)c(C(=O)CC(=O)c2ccc(F)cc2)c1	nt	nt	i
CC(=NNC(=O)C1COc2ccccc2O1)c1ccco1 (stereo not given)	i	i	nt
Cc1ccccc1NC1=C/C(=N\S(=O)(=O)c2cccs2)c2ccccc2C1=O	88	99	i
COc1ccc(CC(O)=C(C#N)c2nc3ccccc3s2)cc1	i	i	nt
CCOC(=O)C(NC(=O)Nc1ccc(F)cc1F)(Oc1ccc(F)cc1)C(F)(F)F (stereo not given)	i	85	i
SMILES	Sa ugtP lethal	RN4220 kill	BJeLR lethal
CCc1ccc(O)c(CNCCNCc2cc(CC)ccc2O)c1	i	i	i
COC(=O)c1c(-c2ccc(OC)cc2)sc2ccc(OC)cc12	91	i	nt
O=C(C[n+]1cc(-c2ccc(Cl)cc2)n2c1CCC2)N1c2ccccc2Sc2ccccc21	i	i	i
N#Cc1c(N)n(-c2ccc(O)cc2)c2nc3ccccc3nc12	i	i	i
CCCCN1C(=N)N([C@@H](CCC)CN2CCC[C@H]2CN2C(N)=NC[C@H]2CC(C)C)C[C@H]1Cc1ccccc1	i	i	nt
CCCCN1C(=N)N(C(CN2CCCC2CN2C(N)=NCC2Cc2ccccc2)C(C)C)CC1Cc1ccccc1 (stereo not given)	i	i	nt
CC(C)CCc1noc(CN2CCC(CCN3CCCC3=O)CC2)n1	i	i	i
CCCn1c(=O)c(C(=O)Nc2cccc(C)c2)c(O)c2ccccc21	84	i	i
CCCn1c(=O)c(C(=O)Nc2ccccc2)c(O)c2ccccc21	i	i	i
COc1ccc(C(=O)Oc2ccc(F)cc2C(=O)/C=C/c2ccc(OC)c(OC)c2)cc1	i	i	i
O=C(NC(Nc1nc2ccc([N+](=O)[O-])cc2s1)(C(F)(F)F)C(F)(F)F)c1cccnc1	i	i	i
Clc1ccc2c(N/N=C/c3ccccc3Br)ccnc2c1	nt	nt	i
COc1ccc2cc(/C=C3\SC(=S)NC3=O)c(N3CCOCC3)nc2c1	90	89	i
Cc1ccc(-c2nnc(-c3ccccc3S(=O)(=O)Cc3ccc(Cl)cc3)o2)cc1	i	i	i
CC(C)OC(=O)c1cc(NC(=S)Nc2ccc([N+](=O)[O-])cc2)cc(C(=O)OC(C)C)c1	99.9	100.0	i
CCOc1ccc(C(=O)c2cc([N+](=O)[O-])ccc2N2CCOCC2)cc1	i	i	53
CCN(C[C@H]1N[C@@](Cc2ccccc2)(C(=O)OC)[C@H]2C(=O)N(Cc3ccccc3)C(=O)[C@@H]12)C(=O)Nc1ccc(C(F)(F)F)cc1	100.1	100.4	nt
Cc1cc(N2C(=O)C(O)=C(C(=O)c3cc4ccccc4o3)C2c2ccc(OC(C)C)cc2)no1 (stereo not given)	100.2	100.4	i
Cc1ccc(C=NN=Cc2ccc(C)cc2)cc1	i	i	nt
CC1CCc2c(sc3ncnc(SCC(=O)c4ccccc4)c23)C1 (stereo not given)	i	i	i
CCCCN1C(=N)N(C(C)CN2CCCC2CN2C(N)=NCC2Cc2ccccc2)CC1Cc1ccccc1 (stereo not given)	i	i	nt
Cc1ccc(OCCn2cc(C=O)c3ccccc32)cc1	i	i	i
Cc1ccc(C(=O)c2cc([N+](=O)[O-])ccc2N2CCCCC2)c(C)c1	i	i	55
CN(C1CCCC1)C1CCN(C(=O)CNC(=O)/C=C/c2ccccc2)CC1	i	i	i
Cc1c(CCOC(=O)CC23CC4CC(CC(C4)C2)C3)sc[n+]1CC(=O)c1ccccc1	i	i	i
SMILES	Sa ugtP lethal	RN4220 kill	BJeLR lethal
O=C(COC(=O)c1ccc([N+](=O)[O-])s1)NCc1ccccc1	i	i	i
Cn1nc(C(F)(F)F)c(C=NOCc2c(Cl)cccc2Cl)c1Cl	93	i	nt
O=C(/C=C/c1ccco1)NC(=S)Nc1ccccc1	92.9	i	i
COc1ccc(/C=C2\CC/C(=C\c3ccc(OC)c(OC)c3)C2=O)cc1OC	i	i	i
O=C(CCl)N(c1ccc(Cl)cc1)c1c[nH]c2ccccc12	97	90	i
Cn1cccc1C(=O)OCc1ccc(C(C)(C)C)cc1	94	i	i
COc1cccc(-c2nc(OC(C)C)c3ccccc3n2)c1	94	i	i
COc1ccc(/C=C2\SC(=S)N(Cc3cccnc3)C2=O)cc1C	i	i	i
O=C1C(Cl)=C(NCCc2ccccc2)C(=O)c2ccccc21	i	i	nt
COCCNC(=O)Cc1c(C)c2cc3c(cc2oc1=O)OC(C)(C)CC3	i	i	i
C[n+]1ccn(CC(=O)c2cccs2)c1	i	i	i
CN=C1SC(CC(=O)Nc2ccc(F)cc2F)C(=O)N1N=Cc1ccc(OC(F)F)c(OC)c1 (stereo not given)	i	i	nt
c1ccc(C[n+]2csc3ccccc32)cc1	i	i	i
Oc1c(Cl)cccc1Cc1cc(Cl)cc(Cl)c1O	100	100	nt
CC[n+]1ccccc1/C=C1\Sc2ccc(C)cc2N1C	100.5	i	i
O=c1[nH]c(=O)n(C2CC(O)C(CO)O2)cc1F (stereo not given)	99	99	nt
CCOc1ccc(C(=O)/C=C/c2ccc(OC)c(OC)c2)cc1	i	i	i
NC(=O)C1CC(O)CN1c1nc(CN2CCOCC2)nc2scc(-c3ccccc3)c12 (stereo not given)	i	i	i

Compound activity from PubChem BioAssay.
